The values below come from publication PMC11006913.

Numbering of substitutions follows the chain as printed.

Holding throughout (assay): PBM; 200 nM protein, PBS
Details in all cases: dsDNA, one strand shown

The target in assay [1] is T1, PAX4 (Homo sapiens, UniProt O43316 9-242).
T1 sequence: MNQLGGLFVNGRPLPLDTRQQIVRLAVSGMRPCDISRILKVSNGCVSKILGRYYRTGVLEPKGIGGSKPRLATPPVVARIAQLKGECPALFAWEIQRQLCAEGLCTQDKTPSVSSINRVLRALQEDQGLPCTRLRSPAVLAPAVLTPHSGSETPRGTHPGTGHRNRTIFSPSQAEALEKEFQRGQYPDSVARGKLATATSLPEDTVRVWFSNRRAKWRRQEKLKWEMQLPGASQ

Assay [2] concerns the target ALX1 (Homo sapiens, UniProt Q15699 118-204, L144V).
Assay [3] concerns the target ALX1 (Homo sapiens, UniProt Q15699 118-204, L144R).
The target of assay [4] is T2, PAX4 (Homo sapiens, UniProt O43316 9-242, F177V).
T2 sequence: T1 sequence with F169V

Assay [5] concerns the target T3, PAX4 (Homo sapiens, UniProt O43316 9-242, F177Y).
T3 sequence: T1 sequence with F169Y

Assay [6] addresses ALX1 (Homo sapiens, UniProt Q15699 118-204).
Another assay has as its target T4, VENTX (Homo sapiens, UniProt O95231 78-163, Y115F).
T4 sequence: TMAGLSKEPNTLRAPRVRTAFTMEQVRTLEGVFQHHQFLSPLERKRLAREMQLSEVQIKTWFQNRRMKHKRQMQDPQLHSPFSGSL

Assay [7] concerns the target T5, SIX6 (Homo sapiens, UniProt O95475 114-200, L167M).
T5 sequence: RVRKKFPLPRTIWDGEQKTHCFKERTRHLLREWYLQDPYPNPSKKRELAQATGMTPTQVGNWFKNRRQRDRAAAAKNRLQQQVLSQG

Assay [8] concerns the target T6, SIX6 (Homo sapiens, UniProt O95475 114-200, L143I).
T6 sequence: T5 sequence with L30I, M54L

The target of assay [9] is T7, PAX4 (Homo sapiens, UniProt O43316 9-242, R227W).
T7 sequence: T1 sequence with R219W

The next assay addresses T8, NKX2-4 (Homo sapiens, UniProt Q9H2Z4 175-261).
T8 sequence: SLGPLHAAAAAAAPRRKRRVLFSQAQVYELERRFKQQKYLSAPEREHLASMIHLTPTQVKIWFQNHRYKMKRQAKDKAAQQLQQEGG

Sequence of ALX1 (Homo sapiens, UniProt Q15699 118-204, L144R) (Q15699 118-204 L144R): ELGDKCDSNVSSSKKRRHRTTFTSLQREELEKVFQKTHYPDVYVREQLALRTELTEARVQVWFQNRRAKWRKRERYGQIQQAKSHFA
Sequence of ALX1 (Homo sapiens, UniProt Q15699 118-204) (Q15699 118-204): as the sequence (Q15699 118-204 L144R) above, with R27L counted along it
Sequence of ALX1 (Homo sapiens, UniProt Q15699 118-204, L144V) (Q15699 118-204 L144V): as the sequence (Q15699 118-204 L144R) above, with R27V counted along it

Consider ACGGATAA, for which the binding signal was 10.8 upbm affinity estimate (log intensity, higher = more binding, comparable within an allelic series) with PAX4 [1]; 8.5 upbm affinity estimate (log intensity, higher = more binding, comparable within an allelic series) with ALX1 [2]; 8.23 upbm affinity estimate (log intensity, higher = more binding, comparable within an allelic series) with ALX1 [3]; 10.1 upbm affinity estimate (log intensity, higher = more binding, comparable within an allelic series) with PAX4 [4]; 10.2 upbm affinity estimate (log intensity, higher = more binding, comparable within an allelic series) with PAX4 [5]; 8.73 upbm affinity estimate (log intensity, higher = more binding, comparable within an allelic series) with ALX1 [6].

As for AAATCGGT, in the assay with VENTX, the binding signal was 9.94 upbm affinity estimate (log intensity, higher = more binding, comparable within an allelic series).

ATCGATCG: the binding signal with PAX4 [1] was 10.5 upbm affinity estimate (log intensity, higher = more binding, comparable within an allelic series); in the assay with PAX4 [4], 10 upbm affinity estimate (log intensity, higher = more binding, comparable within an allelic series); in the assay with PAX4 [5], 10.1 upbm affinity estimate (log intensity, higher = more binding, comparable within an allelic series).

With ATATACTC, the binding signal was 10.7 upbm affinity estimate (log intensity, higher = more binding, comparable within an allelic series) with SIX6 [7] and 10.4 upbm affinity estimate (log intensity, higher = more binding, comparable within an allelic series) with SIX6 [8].

Turning to CGTATCAG, the binding signal with SIX6 [7] is 10.2 upbm affinity estimate (log intensity, higher = more binding, comparable within an allelic series).

For AATAACGG, the binding signal in the assay with PAX4 [1] is 10.8 upbm affinity estimate (log intensity, higher = more binding, comparable within an allelic series); with PAX4 [4] it was 10 upbm affinity estimate (log intensity, higher = more binding, comparable within an allelic series); with PAX4 [5], 10.1 upbm affinity estimate (log intensity, higher = more binding, comparable within an allelic series); with PAX4 [9], 10.1 upbm affinity estimate (log intensity, higher = more binding, comparable within an allelic series).

Take GTATCGAA: the binding signal with SIX6 [7] was 10.2 upbm affinity estimate (log intensity, higher = more binding, comparable within an allelic series).

Consider GTATCGAC, for which the binding signal in the assay with SIX6 [7] is 9.96 upbm affinity estimate (log intensity, higher = more binding, comparable within an allelic series).

In the case of GTATCGGA, in the assay with SIX6 [7], the binding signal was 10.1 upbm affinity estimate (log intensity, higher = more binding, comparable within an allelic series).

Regarding CATATCGA, the binding signal in the assay with SIX6 [7] is 10.2 upbm affinity estimate (log intensity, higher = more binding, comparable within an allelic series).

As for GGGATATA, the binding signal with SIX6 [7] was 10.8 upbm affinity estimate (log intensity, higher = more binding, comparable within an allelic series).

With TTAGTCAA, the binding signal is 10.9 upbm affinity estimate (log intensity, higher = more binding, comparable within an allelic series) with PAX4 [1]; 10.1 upbm affinity estimate (log intensity, higher = more binding, comparable within an allelic series) with PAX4 [4]; 10.2 upbm affinity estimate (log intensity, higher = more binding, comparable within an allelic series) with PAX4 [5]; 10.2 upbm affinity estimate (log intensity, higher = more binding, comparable within an allelic series) in the assay with PAX4 [9].

Turning to CCAATCAG, the binding signal with PAX4 [1] is 10.5 upbm affinity estimate (log intensity, higher = more binding, comparable within an allelic series); in the assay with PAX4 [4] it was 9.65 upbm affinity estimate (log intensity, higher = more binding, comparable within an allelic series); in the assay with PAX4 [5], 9.83 upbm affinity estimate (log intensity, higher = more binding, comparable within an allelic series); with PAX4 [9], 9.74 upbm affinity estimate (log intensity, higher = more binding, comparable within an allelic series).

With GAGATATA, in the assay with SIX6 [7], the binding signal is 10.8 upbm affinity estimate (log intensity, higher = more binding, comparable within an allelic series).

As to GAATTGAA, the binding signal in the assay with PAX4 [1] is 10.6 upbm affinity estimate (log intensity, higher = more binding, comparable within an allelic series); in the assay with PAX4 [4] it was 10.1 upbm affinity estimate (log intensity, higher = more binding, comparable within an allelic series); in the assay with PAX4 [9], 10.1 upbm affinity estimate (log intensity, higher = more binding, comparable within an allelic series).

For CCGTATCG, the binding signal in the assay with SIX6 [7] is 9.97 upbm affinity estimate (log intensity, higher = more binding, comparable within an allelic series).

Regarding ACTAACTA, the binding signal with PAX4 [1] was 10.8 upbm affinity estimate (log intensity, higher = more binding, comparable within an allelic series); with PAX4 [4], 10.1 upbm affinity estimate (log intensity, higher = more binding, comparable within an allelic series); in the assay with PAX4 [5] it was 10.1 upbm affinity estimate (log intensity, higher = more binding, comparable within an allelic series); in the assay with PAX4 [9], 10.2 upbm affinity estimate (log intensity, higher = more binding, comparable within an allelic series).

On to CGTATCGA, for which the binding signal with SIX6 [7] is 10 upbm affinity estimate (log intensity, higher = more binding, comparable within an allelic series).

Consider GTTAACCA, for which the binding signal in the assay with PAX4 [1] is 10.5 upbm affinity estimate (log intensity, higher = more binding, comparable within an allelic series); with PAX4 [4] it was 9.85 upbm affinity estimate (log intensity, higher = more binding, comparable within an allelic series); in the assay with PAX4 [5], 9.89 upbm affinity estimate (log intensity, higher = more binding, comparable within an allelic series); in the assay with PAX4 [9] it was 9.96 upbm affinity estimate (log intensity, higher = more binding, comparable within an allelic series).

For AGGGGTCA, in the assay with NKX2-4, the binding signal is 11.2 upbm affinity estimate (log intensity, higher = more binding, comparable within an allelic series).

For the sequence CGTTATGC, the binding signal in the assay with PAX4 [1] is 10.3 upbm affinity estimate (log intensity, higher = more binding, comparable within an allelic series); with PAX4 [9], 9.97 upbm affinity estimate (log intensity, higher = more binding, comparable within an allelic series).

For GGGGTATA, the binding signal with SIX6 [7] is 10.7 upbm affinity estimate (log intensity, higher = more binding, comparable within an allelic series).

Regarding CACGTATC, in the assay with SIX6 [7], the binding signal was 10.2 upbm affinity estimate (log intensity, higher = more binding, comparable within an allelic series).

ATATACCA: the binding signal in the assay with SIX6 [7] is 10.7 upbm affinity estimate (log intensity, higher = more binding, comparable within an allelic series).

For AATATACC, the binding signal in the assay with SIX6 [7] was 10.9 upbm affinity estimate (log intensity, higher = more binding, comparable within an allelic series).

Take CCACGTTA: the binding signal was 10.7 upbm affinity estimate (log intensity, higher = more binding, comparable within an allelic series) with PAX4 [1]; 10.1 upbm affinity estimate (log intensity, higher = more binding, comparable within an allelic series) in the assay with PAX4 [4]; 10.1 upbm affinity estimate (log intensity, higher = more binding, comparable within an allelic series) with PAX4 [5]; 10.2 upbm affinity estimate (log intensity, higher = more binding, comparable within an allelic series) with PAX4 [9].

For CGACACCA, the binding signal with SIX6 [7] was 9.52 upbm affinity estimate (log intensity, higher = more binding, comparable within an allelic series).

For TATATCCA, the binding signal in the assay with SIX6 [7] is 10.7 upbm affinity estimate (log intensity, higher = more binding, comparable within an allelic series).

In the case of CGTATCGC, the binding signal with SIX6 [7] is 10 upbm affinity estimate (log intensity, higher = more binding, comparable within an allelic series).

As for CCATATCG, in the assay with SIX6 [7], the binding signal was 10.1 upbm affinity estimate (log intensity, higher = more binding, comparable within an allelic series).

Turning to CGGATATA, the binding signal in the assay with SIX6 [7] is 10.8 upbm affinity estimate (log intensity, higher = more binding, comparable within an allelic series).

With ATTTTGGA, the binding signal was 10.5 upbm affinity estimate (log intensity, higher = more binding, comparable within an allelic series) in the assay with PAX4 [1] and 10 upbm affinity estimate (log intensity, higher = more binding, comparable within an allelic series) in the assay with PAX4 [5].

As for ACCGATAC, the binding signal with SIX6 [7] was 10.2 upbm affinity estimate (log intensity, higher = more binding, comparable within an allelic series).

Turning to AGGTATAT, in the assay with SIX6 [7], the binding signal is 10.8 upbm affinity estimate (log intensity, higher = more binding, comparable within an allelic series).

On to GGTATCGA, for which, in the assay with SIX6 [7], the binding signal was 10.4 upbm affinity estimate (log intensity, higher = more binding, comparable within an allelic series).

With GGCGATAC, the binding signal with SIX6 [7] was 10.1 upbm affinity estimate (log intensity, higher = more binding, comparable within an allelic series).

Take AAAACCAT: the binding signal with PAX4 [1] was 10.5 upbm affinity estimate (log intensity, higher = more binding, comparable within an allelic series); in the assay with PAX4 [5] it was 9.98 upbm affinity estimate (log intensity, higher = more binding, comparable within an allelic series); in the assay with PAX4 [9], 10.1 upbm affinity estimate (log intensity, higher = more binding, comparable within an allelic series).

Consider ATCTATAC, for which the binding signal in the assay with SIX6 [7] is 10.7 upbm affinity estimate (log intensity, higher = more binding, comparable within an allelic series); with SIX6 [8], 10.4 upbm affinity estimate (log intensity, higher = more binding, comparable within an allelic series); in the assay with PAX4 [5], 10.4 upbm affinity estimate (log intensity, higher = more binding, comparable within an allelic series).
